Assay results from PubChem BioAssay (NCI).
Compounds without any hit were thinned out: in the full panel of roughly 83,000, 20% have a hit.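 Plates (96-well) were seeded with cells, treated with compound at one concentration, and incubated for 48 hours before percent growth was determined.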 Calls of active or inactive are those of the source. The calls were made as follows: active = growth percent below 10; inactive = the rest.

Test system: SN12C renal
Assay: NCI-60 one-dose screen, 48 h (100 = growth as untreated, 0 = no growth, -100 = all killed)
Conditions: 10 µM unless noted

Row | SMILES | growth
1 | O=C(Nc1ccc(-n2ccc3c(NC(=O)c4ccccc4)ncnc32)cc1)c1ccc(Cl)c(C(F)(F)F)c1 | 22% (inactive)
2 | CC12CCC3C(CCC4CC(O)CCC43C)C1C/C(=C/O)C(=O)O2 (stereo not drawn) | 104% (inactive)
3 | O=C1/C(=C/c2cccc3cnccc23)Cc2cc(F)ccc21 | 94.6% (inactive)
4 | CCc1c(C)c2cc(-n3c(-c4ccc(OC)cc4)csc3=N)c(O)c(C)c2oc1=O | 10.2% (inactive)
5 | O=C(NCCNc1nccc(-c2c(-c3cccc(O)c3)nc3sccn23)n1)c1ccccc1O | 48% (inactive)
6 | NC(CCCC(N)C(=O)c1ccccc1)C(=O)O (stereo not drawn) | 104% (inactive)
7 | COc1ccc(-c2nnc(SCC(=O)N3CCN(c4cc5c(cc4F)c(=O)c(C(=O)O)cn5C4CC4)CC3)o2)cc1OC | 97.6% (inactive)
8 | CC(C)(C)C(=O)/C=c1/[nH]c(=O)/c(=C/c2ccccc2O)s1 | 58.2% (inactive)
9 | O=C1c2ccccc2OC=C(c2ccccc2)N1CCCCN1CCCCC1 | 20.4% (inactive)
10 | CNCCCOc1c(Br)cc(CCNC(=O)/C(Cc2cc(Br)c(OC)c(Br)c2)=N/O)cc1Br | -74% (active)
11 | COc1ccc(-c2nnc(SCC(=O)Nc3ccc(C(=O)/C=C/c4ccc(OC)c(OC)c4)cc3)o2)cc1 | 92.3% (inactive)
12 | COc1cc(-c2nc(SCC(=O)Nc3ccc(C(C)=O)cc3)[nH]c(=O)c2C#N)cc(OC)c1OC | 29.5% (inactive)
13 | O=C1OC(N(Cc2ccc(Cl)cc2)c2ccccc2)c2ccccc21 (stereo not drawn) | 94.6% (inactive)
14 | O=C(NNC(=O)c1ccc([N+](=O)[O-])cc1)c1ccc([N+](=O)[O-])cc1 | 112% (inactive)
15 | CCOC(=O)C1=C(N)Oc2cc(OC)ccc2C1c1ccc(F)c(F)c1 (stereo not drawn) | 47.1% (inactive)
16 | Cc1c(Cl)ccc2c(C(=O)Cl)cc(-c3ccccc3)nc12 | 99.9% (inactive)
17 | CCCCCCCCCCCCCCCC(=O)NS(=O)(=O)OC[C@H]1O[C@@H](n2cnc3c(N)ncnc32)[C@H](O)[C@@H]1O | -12.9% (active)
18 | COc1ccc(-c2nnc(NC(=O)CN3CCN(c4cc5c(cc4F)c(=O)c(C(=O)O)cn5C4CC4)CC3)s2)cc1OC | 95.5% (inactive)
19 | O=S(=O)(CCN1CCOCC1)Nc1cc(-c2ccc3ncnc(Nc4ccc(F)c(Cl)c4)c3c2)cnc1Cl | 18% (inactive)

Row | SMILES | growth
20 | C[C@]12O[C@H]1[C@H](O)c1c(cc(O)c3c1C(=O)c1cccc(O)c1-3)C2=O | 88.8% (inactive)
21 | COc1ccc(OCC(O)CN2CCN(c3ccc(Cl)cc3)CC2)cc1 (stereo not drawn) | 105% (inactive)
22 | COc1ccc2c(c1)O/C(=C/c1ccc(OCC(=O)Nc3ccc(S(N)(=O)=O)cc3)cc1)C2=O | 98.1% (inactive)
23 | O=C1COc2ccccc2C(=O)N1CCCCN1CCCCC1 | 99.2% (inactive)
24 | CCn1c(SCC(=O)c2ccc(Br)cc2)nnc1-c1cc2c([nH]c3ccccc32)c(-c2cccc(O)c2)n1 | 96.5% (inactive)
25 | CC(C)CNCC(O)COc1ccc(C(C)(C)c2ccc(OCC(O)CNCC(C)C)cc2)cc1 (stereo not drawn) | 67.5% (inactive)
26 | CC[C@H]1[C@@H]2C=C[C@@H]3[C@H]4C/C=C\C(=O)NCCC[C@@H]5NC(=O)/C(=C(O)/C=C/[C@@H]4C[C@@H]3[C@H]2C[C@H]1C)C5=O | -66.1% (active)
27 | Cc1cc(-c2ccccc2)nc2ccccc12 | 104% (inactive)
28 | CCn1c(SC)nnc1-c1cc2c([nH]c3ccccc32)c(-c2cccc(O)c2)n1 | 39.5% (inactive)
29 | O=C(O)c1ccc(-c2nn(-c3ccc(C(=O)O)cc3)cc2/C=N/Nc2c(F)c(F)cc(F)c2F)cc1 | 107% (inactive)
30 | CCN(CC)CCNCC(O)Cc1ccc(OC)cc1 (stereo not drawn) | 98.8% (inactive)
31 | Nc1ncnc2c1ncn2C1OC(COC(c2ccccc2)(c2ccccc2)c2ccccc2)C(O)C1O (stereo not drawn) | 93.7% (inactive)
32 | O=C(Nc1cccc(-n2ccc3c(NC(=O)c4ccccc4)nccc32)c1)c1cc(N2CCOCC2)cc(C(F)(F)F)c1 | 18.8% (inactive)
33 | Nn1c(CN2CCN(c3cc4c(cc3F)c(=O)c(C(=O)O)cn4C3CC3)CC2)n[nH]c1=S | 95.7% (inactive)
34 | CCOC(=O)c1[nH]c(-c2ccc(Cl)cc2)cc1-c1cccnc1 | 43.6% (inactive)
35 | O=c1c2ccccc2[nH]n1Cc1ccc2c(c1)OCO2 | 101% (inactive)
36 | Cc1ncc(CO)c(C(=O)O)c1O | 97.6% (inactive)
37 | CCN(CC)CCN1C(=O)c2c(c3c4ccccc4[nH]c3c3[nH]c4ccccc4c23)C1=O | 79.1% (inactive)
38 | C=CCn1c(SCC(=O)Nc2ccc(C(=O)/C=C/c3cc(OC)c(OC)c(OC)c3)cc2)nnc1-c1ccc(OC)cc1 | 13.8% (inactive)
